From PubChem BioAssay (Tox21) come the findings set out here.

The nature of assay [1]: qHTS assay to identify small molecule antagonists of the thyroid receptor (TR) signaling pathway (AID 743065). Note: nearly all actives have a fitted effect of over 55% in size. Note: potency is the fitted concentration of half-maximal effect. A digest of the protocol:
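GH3.TRE-Luc rat pituitary cells carrying two TR response elements driving luciferase were plated for 4 h, given compound plus 1 nM T3 (final), and incubated 23.5 h at 37 C. ONE-Glo luminescence measured reporter inhibition; CellTiter-Fluor fluorescence tracked cytotoxicity.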
(In general: Quantitative high-throughput screening tests each substance at several concentrations.)

In assay [2] the test system is thyroid hormone receptor (rat, GH3 cells). Kind of assay: qHTS assay to identify small molecule agonists of the thyroid receptor (TR) signaling pathway (AID 743066; calls by dose curve).
For assay [3], the target named is Estrogen receptor (Homo sapiens) (UniProt P03372). Put plainly: qHTS assay to identify small molecule antagonists of the estrogen receptor alpha (ER-alpha) signaling pathway (AID 743069; active = well fitted curve in the direction sought with a large enough effect in the signal ratio in the repeat runs, not every such curve was filed as active; the % refers to the signal ratio). In a few lines:
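A 17beta-estradiol challenge was applied right after compound transfer to ER-alpha-UAS-bla HEK293 cells previously kept in charcoal-stripped serum. Plates stood 18 hr at 37C and 5% CO2; fluorescence was read following 2 hr FRET substrate loading at room temperature.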

Assay [4] in a line: qHTS assay to identify small molecule antagonists of the estrogen receptor alpha (ER-alpha) signaling pathway - cell viability counter screen (AID 743074; calls by dose curve;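 note: HEK293 cells carrying ER-alpha-UAS-bla reporter stimulated with 17beta-estradiol; nearly all actives have a fitted effect of over 45% in size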; note: potency is the fitted concentration of half-maximal effect).
Assay [5] concerns the target Estrogen receptor (Homo sapiens) (UniProt P03372). Put plainly: qHTS assay to identify small molecule agonists of the estrogen receptor alpha (ER-alpha) signaling pathway (AID 743075; calls by dose curve;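 note: HEK293 GripTite cells with ER-alpha and UAS-driven beta-lactamase reporter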).
For assay [6] the target is unchanged. Put plainly: qHTS assay to identify small molecule agonists of the estrogen receptor alpha (ER-alpha) signaling pathway using the BG1 cell line (AID 743079). Note: nearly all actives have a fitted effect of over 20% in size. Note: potency is the fitted concentration of half-maximal effect. Conditions: BG1Luc4E2 cells, ERE-luciferase agonist, 22 h; activation: at 70.3 µM (top of the series).
Assay [7] is described as follows: qHTS assay to identify small molecule antagonists of the estrogen receptor alpha (ER-alpha) signaling pathway using the BG1 cell line (AID 743080; calls by dose curve;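 note: BG1 cells stimulated with 17beta-estradiol alongside compound; nearly all actives have a fitted effect of over 25% in size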). A digest of the protocol: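 BG1Luc4E2, endogenous ER-alpha, 4xERE-luc; 5 d charcoal-stripped FBS, phenol red free; 24 h plating; cpd + 17beta-estradiol 21.5 h, 37 C/5% CO2; CellTiter-Fluor viability 30 min, then ONE-Glo luciferase 30 min RT.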

Assay [8] can be described thus: qHTS assay to identify small molecule antagonists of the estrogen receptor alpha (ER-alpha) signaling pathway using the BG1 cell line - cell viability counter screen (AID 743081).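 Note: compound given together with 17beta-estradiol as the ER stimulus; nearly all actives have a fitted effect of over 45% in size.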 Note: potency is the fitted concentration of half-maximal effect.
In assay [9] the target is Aromatase (Homo sapiens) (UniProt P11511). Kind of assay: qHTS assay to identify aromatase inhibitors (AID 743083). Note: nearly all actives have a fitted effect of over 55% in size. Note: potency is the fitted concentration of half-maximal effect.
Sequence of Aromatase (Homo sapiens) (P11511 whole entry, looked up): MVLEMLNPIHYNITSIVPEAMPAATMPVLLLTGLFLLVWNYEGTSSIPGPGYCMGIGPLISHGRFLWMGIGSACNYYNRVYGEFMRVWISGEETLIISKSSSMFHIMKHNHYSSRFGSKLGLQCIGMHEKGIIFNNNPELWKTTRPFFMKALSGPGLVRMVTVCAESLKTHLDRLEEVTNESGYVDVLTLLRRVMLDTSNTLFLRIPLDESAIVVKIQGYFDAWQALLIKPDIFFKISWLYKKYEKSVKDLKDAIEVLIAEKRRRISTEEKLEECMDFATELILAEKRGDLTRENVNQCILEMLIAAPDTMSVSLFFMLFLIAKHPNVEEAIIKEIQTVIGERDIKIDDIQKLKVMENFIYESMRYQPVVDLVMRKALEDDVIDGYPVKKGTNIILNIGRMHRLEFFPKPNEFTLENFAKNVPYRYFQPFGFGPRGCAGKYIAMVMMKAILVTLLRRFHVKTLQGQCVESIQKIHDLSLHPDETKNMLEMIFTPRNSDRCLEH
Assay [10] can be described thus: qHTS assay to identify small molecule antagonists of the thyroid receptor (TR) signaling pathway - cell viability counter screen (AID 743064). Note: nearly all actives have a fitted effect of over 50% in size. Note: potency is the fitted concentration of half-maximal effect. In a few lines: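 GH3.TRE-Luc cells, 4 h pre-plating; cpd + T3 1 nM final; 37 °C 23.5 h; CellTiter-Fluor 30 min; fluorescence read.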

“And” between values parts separate entries of the source, which are not always exact repeats. Identical values can stand only once. Records with an inconclusive call do not appear. The source made the active and inactive calls. Unless noted, calls come from the whole dose curve; as a rule, active = well fitted curve in the direction sought with a large enough effect in the repeat runs; inconclusive = weak or mixed curves; inactive = no such curve, though single readings can be large; an effect the other way counts as inactive or inconclusive.

Sequence of Estrogen receptor (Homo sapiens) (P03372 whole entry, looked up): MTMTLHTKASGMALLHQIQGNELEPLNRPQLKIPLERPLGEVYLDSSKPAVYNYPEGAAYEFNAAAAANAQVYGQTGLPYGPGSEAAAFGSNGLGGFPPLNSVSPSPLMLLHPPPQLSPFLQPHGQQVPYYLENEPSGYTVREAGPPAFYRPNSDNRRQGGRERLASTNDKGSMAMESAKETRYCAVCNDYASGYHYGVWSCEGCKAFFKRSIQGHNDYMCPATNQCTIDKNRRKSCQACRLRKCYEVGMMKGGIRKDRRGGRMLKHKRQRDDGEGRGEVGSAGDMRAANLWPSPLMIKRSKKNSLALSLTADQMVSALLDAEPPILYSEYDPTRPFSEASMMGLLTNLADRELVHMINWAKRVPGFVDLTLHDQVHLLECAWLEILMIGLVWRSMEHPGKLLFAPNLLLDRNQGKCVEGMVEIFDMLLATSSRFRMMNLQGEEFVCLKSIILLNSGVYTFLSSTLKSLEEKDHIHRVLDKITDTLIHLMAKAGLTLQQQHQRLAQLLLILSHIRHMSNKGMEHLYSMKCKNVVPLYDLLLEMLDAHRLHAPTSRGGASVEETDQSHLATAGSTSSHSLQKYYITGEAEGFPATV

For the compound `COc1cc2c(cc1OC)CC(=O)N(CCCN(C)C[C@H]1Cc3cc(OC)c(OC)cc31)CC2`, the Potency result in assay [1], in [2], in [3], in assay [4], in assay [5] and in assay [6] was “inactive” each time. Further, the Potency result in [7], in [8] and in assay [9] was “inactive” in each case.
Turning to `CN1[C@@H]2CC[C@H]1CC(OC(c1ccccc1)c1ccccc1)C2` (stereo partly drawn), the Potency in [1] was 13.3 µM (active) and 23.7 µM (active) and 11.9 µM (active). For the same compound, the Potency entry in assay [2], in assay [3], in [4], in assay [5], in assay [6] and in [7] was “inactive” each time. The Potency entry in assay [8] and in [9] was “inactive” each time.
Regarding `CC1(C)S[C@@H]2[C@H](NC(=O)[C@H](NC(=O)N3CCN(S(C)(=O)=O)C3=O)c3ccccc3)C(=O)N2[C@H]1C(=O)O`, the Potency result in assay [1], in [2], in assay [3], in assay [4], in assay [5] and in assay [7] was “inactive” each time. For the same compound, the Potency result in assay [8] and in [9] was “inactive” throughout. Besides, the Potency in [6] was 11.9 µM (active).
For `CN[C@@H]1[C@H](O[C@H]2[C@H](O[C@H]3[C@H](O)[C@@H](O)[C@H](N=C(N)N)[C@@H](O)[C@@H]3N=C(N)N)O[C@@H](C)[C@]2(O)CO)O[C@@H](CO)[C@H](O)[C@H]1O`, the Potency result in [10], in [4], in assay [8] and in assay [9] was “inactive” in each case.
As to `COCC(=O)Nc1cc(Sc2ccccc2)ccc1N=C(NC(=O)OC)NC(=O)OC`, the Potency in assay [1] was 23.7 µM (active). Besides, the Potency result in assay [2], in assay [3], in [4], in assay [5], in assay [6] and in assay [7] was “inactive” throughout. Also, the Potency entry in [8] and in assay [9] was “inactive” each time.
For the compound `O=C(O)CO.[NH2-].[NH2-].[Pt+2]`, the Potency result in [1], in [2], in assay [3], in assay [4], in assay [5] and in [6] was “inactive” throughout. Also, the Potency entry in assay [7], in assay [8] and in [9] was “inactive” throughout.
Take `O=C(Cn1c(=O)sc2ccc(Cl)cc21)N1CCN(CCO)CC1`: the Potency result in assay [10], in assay [4], in assay [8] and in [9] was “inactive” throughout.
With `CCCCCc1ccc(C)cc1O`, in assay [1], the Potency was 26.6 µM (active). Further, the Potency entry in assay [2], in [3], in assay [4], in [5], in [6] and in assay [7] was “inactive” each time. Further, in assay [8], the Potency result is “inactive”.
For `CCCCCCCC(=O)CC[C@@H]1[C@@H](C/C=C\CCCC(=O)OC(C)C)[C@@H](O)C[C@H]1O`, the values for the Potency in [10] and in assay [4] were 21.1 µM (active) and 26.8 µM (active), respectively. For the same compound, the Potency result in assay [5], in assay [6], in assay [7] and in [8] was “inactive” each time.
For the compound `CO/N=C(\C(=O)N[C@@H]1C(=O)N2C(C(=O)OCOC(=O)C(C)(C)C)=C(/C=C\c3scnc3C)CS[C@H]12)c1csc(N)n1`, the Potency result in assay [1], in assay [2], in assay [3], in [4], in assay [5] and in assay [6] was “inactive” throughout. Besides, the Potency entry in [7], in assay [8] and in [9] was “inactive” in each case.
For `C[C@H](CCCC(C)(C)O)[C@H]1CC[C@H]2[C@@H]3CC=C4C[C@@H](O)CC[C@]4(C)[C@H]3CC[C@]12C`, the Potency result in assay [10], in [4], in assay [8] and in assay [9] was “inactive” in each case.
`CN=C1C=CC(=C(c2ccc(N(C)C)cc2)c2ccc(N(C)C)cc2)C=C1`: the Potency is 3.35 µM (active) in assay [10], 9.52 µM (active) in assay [4], 11.9 µM (active) in [8] and 1.33 µM (active) in assay [9].
As for `FC(F)(F)C(F)(F)C(F)(F)C(F)(F)C(F)(F)C(F)(F)F`, the Potency result in assay [1], in assay [2], in assay [3], in assay [4], in [5] and in assay [6] was “inactive” in each case. Besides, the Potency result in assay [7], in assay [8] and in assay [9] was “inactive” in each case.
On to `OCCO[C@@H]1[C@@H](O)[C@H](O)[C@@H](CO)O[C@@H]1O`, for which the Potency result in assay [10], in [4], in [5], in [6], in assay [8] and in assay [9] was “inactive” in each case.
Turning to `CCNC(=O)[C@@H]1CCCN1C(=O)[C@H](CCCN=C(N)N)NC(=O)[C@H](CC(C)C)NC(=O)[C@@H](Cc1c[nH]c2ccccc12)NC(=O)[C@H](Cc1ccc(O)cc1)NC(=O)[C@H](CO)NC(=O)[C@H](Cc1c[nH]c2ccccc12)NC(=O)[C@H](Cc1cnc[nH]1)NC(=O)[C@@H]1CCC(=O)N1`, the Potency in assay [10] is 1.5 µM (active); in assay [4], 10.7 µM (active); in [8], 10.6 µM (active); in [9] it was 13.3 µM (active).
Take `CN1CCC(CN2c3ccccc3Sc3ccccc32)C1` (stereo not drawn): the Potency in assay [10] is 10.6 µM (active). The Potency entry in [4], in assay [5], in [6], in [7], in assay [8] and in assay [9] was “inactive” in each case.
As for `CC(C)CCCC(C)NC(C)C` (stereo not drawn), the Potency result in assay [1], in [2], in assay [3], in assay [4], in assay [5] and in assay [6] was “inactive” in each case. Moreover, the Potency result in [7], in [8] and in assay [9] was “inactive” throughout.
On to `O=C(O)[C@H]1/C(=C/CO)O[C@@H]2CC(=O)N21`, for which the Potency entry in [1], in [2], in [3], in assay [4], in assay [5] and in assay [6] was “inactive” throughout. Also, the Potency entry in assay [7], in [8] and in assay [9] was “inactive” in each case.
